Screening data (PubChem)
Most compounds without a hit are left out; they make up all but 14% or so of the library.
FBPA Giardia inh: qHTS Assay for Inhibitors of Fructose-1,6-bisphosphate Aldolase from Giardia Lamblia | A8B2U2 | purified Giardia FBPA | Potency, µM (top dose mostly 59.6 µM), hits mostly inhibitors | hit rate 0.71% among 290,000 | AID 2451, 2010; further: nearly all actives have a fitted effect of over 55% in size
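40 nM FBPA preincubated 10 min at RT with compound (up to 57.5 uM final), then substrate plus GAPDH/TPI/NAD/arsenate coupling and diaphorase/resazurin added. Fluorescence read after 20 min at RT, 525/598 nm.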
LmPK inh: qHTS Assay for Inhibitors of Leishmania Mexicana Pyruvate Kinase (LmPK); Q27686; purified LmPK, Kinase-Glo ATP luminescence, 1 h; Potency, µM (titrated, usually from 57.5 µM), actives largely listed as inhibitors; hit rate 0.37% among 290,000
Target sequence (Q27686 whole entry, looked up): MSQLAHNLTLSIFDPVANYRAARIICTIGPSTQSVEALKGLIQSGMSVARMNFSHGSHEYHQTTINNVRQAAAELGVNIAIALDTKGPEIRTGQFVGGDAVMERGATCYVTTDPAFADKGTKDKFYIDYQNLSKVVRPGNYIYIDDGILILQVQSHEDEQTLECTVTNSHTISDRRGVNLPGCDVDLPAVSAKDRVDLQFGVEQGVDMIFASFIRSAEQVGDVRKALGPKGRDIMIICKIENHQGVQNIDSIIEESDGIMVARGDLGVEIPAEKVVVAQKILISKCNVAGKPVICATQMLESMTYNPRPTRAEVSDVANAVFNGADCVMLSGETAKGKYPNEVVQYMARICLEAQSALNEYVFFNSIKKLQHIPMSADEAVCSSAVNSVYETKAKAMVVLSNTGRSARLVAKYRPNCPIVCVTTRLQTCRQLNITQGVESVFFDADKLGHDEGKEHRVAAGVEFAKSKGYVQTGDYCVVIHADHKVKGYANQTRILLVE
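ATP generated from ADP (0.1 mM) and PEP (0.5 mM) by 0.1 nM LmPK over 1 h at room temperature (pH 7.2 imidazole buffer) was detected by coupled luciferase luminescence. Values were normalized to uninhibited and no-enzyme wells.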
Cycloheximide cs: Cycloheximide Counterscreen for Small Molecule Inhibitors of Shiga Toxin | cell reporter, cycloheximide protein synthesis inhibition counterscreen | hit rate 12% among 300,000 | max response, %; in the data active means max response mostly above about 13%, no sharp cut-off; inactive means mostly below about 14%; further: read at 38.3 µM for the half of the compounds with a filed dose
NS1 inh: qHTS Assay for Inhibitors of Influenza NS1 Protein Function; Potency, µM (titrated, usually from 46.1 µM); AID 2326, 2010; hit rate 0.4% among 270,000; calls by dose curve; further: actives are rising curves; nearly all actives have a fitted effect of over 50% in size
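Growth recovery, yeast-based: influenza A NS1 expressed in S. cerevisiae causes slow growth, and suppressors are detected by OD600. The parent strain without NS1 is used as positive control.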
Shiga toxin inh: A qHTS for Small Molecule Inhibitors of Shiga Toxin. Vero cells, Shiga toxin protein synthesis inhibition reporter. inhibition, % at 38.7 µM. hit rate 9.2% among 290,000; in the data active means inhibition mostly above about 28%, no sharp cut-off; inactive means mostly below about 43%
Large screens that a line does not name were inactive. Unless noted, the call rests on the fitted dose curve; in most records, active means well fitted curve in the direction sought with a large enough effect; inconclusive means small, poorly fitted or top-dose-only effect, or another doubt; inactive means no such curve, though single readings can be large; an effect the other way counts as inactive or inconclusive.

CN(CCc1ccccc1)C(=O)c1cc(COc2cccc(C(F)(F)F)c2)on1	Cycloheximide cs 23, Shiga toxin inh 60
COc1cccc(C(=O)CC(=O)C(=O)Nc2ccc(C)cc2Cl)c1	Cycloheximide cs 11.9, Shiga toxin inh 38.3
CC1(C)CN(c2ccc(F)cc2)C1=O	none (no result: NS1 inh)
COC(=O)C(O)C1C(C)(C)C(OC(C)=O)C2CC3=C4CC(=O)OC(c5ccoc5)[C@]4(C)CCC3[C@@]1(C)C2=O (stereo partly specified)	none (no result: LmPK inh, Cycloheximide cs, NS1 inh, Shiga toxin inh)
COc1ccc(S(=O)(=O)Nc2ccccc2C(=O)N2CCCCC2)cc1C	none (no result: FBPA Giardia inh)
CC[n+]1ccc(C(=O)NCc2ccccc2)cc1	none (no result: NS1 inh)
C/C(=N\NC(=O)c1ccc(F)cc1)c1cccc(NC(=O)c2cccc(F)c2)c1	Cycloheximide cs 15.6, Shiga toxin inh 35.1 (no result: FBPA Giardia inh)
O=c1c2ccccc2nnn1CSc1nnc2ccccn12	Cycloheximide cs 34, Shiga toxin inh 99
Cc1ccc(-c2ccc(SCC(=O)c3ccccc3)nn2)cc1	Cycloheximide cs 30.5
Cc1ccc(Cl)cc1NS(=O)(=O)c1ccc2oc(=O)ccc2c1	none
O=[N+]([O-])c1ccc(-c2ccc(S(=O)(=O)NCCN3CCCC3)cc2)cc1	none (no result: NS1 inh)
COc1ccc(/C=C2/C(=O)NC(=O)N(c3ccccc3)C2=O)cc1CN1C(=O)c2ccccc2C1=O	none
COC(=O)CCc1sc(NC2CCCCC2)nc1-c1ccc(OC)cc1	Cycloheximide cs 25.0
COc1cccc(C2=N/C(=C\N(C)C)C(=O)O2)c1	Cycloheximide cs 34.2
Cc1ccc(C(=O)O/N=C(\c2ccccc2)c2ccncc2)cc1	none (no result: NS1 inh)
COc1ccc(C(=O)NCCc2c[nH]c3ccccc23)cc1	Cycloheximide cs 45, Shiga toxin inh 77
Cc1ccccc1-c1nc(N(C)C)c2ccccc2n1	none (no result: LmPK inh, Cycloheximide cs, NS1 inh, Shiga toxin inh)
O=C(Nn1cnc2ccccc2c1=O)c1ccccc1[N+](=O)[O-]	none (no result: NS1 inh)
COc1cc(/C=C/c2ccc3c(Br)cc(Br)c(O)c3n2)ccc1O	FBPA Giardia inh inconclusive
COC(=O)c1c(-c2cc(C)ccc2C)csc1NC(=O)C1CC=CCC1C(=O)O (stereo unspecified)	none
O=C1CCCCN1CCC(=O)N1CCCC(N2CCN(c3cccc(Cl)c3)CC2)C1 (stereo unspecified)	Cycloheximide cs 24, Shiga toxin inh 35 (no result: FBPA Giardia inh)
CCn1c(P(C)(=O)O)nc2ccccc21	none
O=C(CSc1n[nH]c(=O)n1-c1ccc2c(c1)OCCO2)Nc1ccccc1	none
CC(=O)N[C@@H](Cc1c[nH]c2ccccc12)C(=O)NCc1ccccc1	none
Cc1cccc(-n2nnc(C(=O)N3CCc4ccccc4C3)c2N)c1	Cycloheximide cs 29, Shiga toxin inh 55
O=C(NNC(=S)Nc1ccc(Cl)cc1Cl)c1ccncc1	FBPA Giardia inh inconclusive, Cycloheximide cs 14
N#CC(CC(=O)O)=C(c1ccccc1)c1ccccc1	none (no result: FBPA Giardia inh, LmPK inh, Cycloheximide cs, Shiga toxin inh)
CC(=O)Oc1ccccc1C1C[C@]2(C)CC(=O)NC2N1C(C)=O (stereo partly specified)	none
N#Cc1nc(-c2ccc(F)cc2)oc1N1CCC(C(N)=O)CC1	none
CC(C)(C)OC(=O)NS(=O)(=O)NCc1ccco1	none (no result: LmPK inh, NS1 inh)
COc1cccc(NC(=S)NN=C2CCCCCC2)c1	Cycloheximide cs 26.2, Shiga toxin inh 53.3
CC1CCCCN1C(=S)NCCc1ccccc1 (stereo unspecified)	Cycloheximide cs 38, Shiga toxin inh 91
CN(C)CCCO[C@H]1C([C@H](O)CO)O[C@@H]2OC(C)(C)O[C@@H]21 (stereo partly specified)	none (no result: LmPK inh, Cycloheximide cs, Shiga toxin inh)
Nc1c(C(=O)Nc2ccccc2)sc2nc3c(c(-c4ccco4)c12)CCCC3	none
CC1CCCN(C(=O)C(=O)c2cn(CC(=O)N3CCCCCC3)c3ccccc23)C1 (stereo unspecified)	none (no result: FBPA Giardia inh)
C/C(CS(=O)(=O)c1ccccc1)=N\O	none
CCOC(=O)c1c(-c2ccc(OC)cc2)csc1NC(=O)C1CCCO1 (stereo unspecified)	none
CCOC(=O)c1sc(NC(=O)Nc2ccccc2)cc1C	Cycloheximide cs 151.5, Shiga toxin inh 99.0
CCOc1cc(-c2nnc(-c3ccco3)o2)cc(OCC)c1OCC	Cycloheximide cs 21.7, Shiga toxin inh active
CCOC(=O)C1=CCN(Cc2ccccc2)CC1	FBPA Giardia inh inconclusive
CC(C)CC(=O)Nc1cccc2c1C(=O)N(c1ccccc1)C2=O	none
O=C(CS(=O)(=O)c1ccc2ccccc2c1)N1CCCCCC1	Cycloheximide cs 44.3, Shiga toxin inh 51.4 (no result: NS1 inh)
Cc1cc(C(=O)Nc2ccc(Cl)cc2)c(C)n1Cc1cccs1	Cycloheximide cs 67, Shiga toxin inh 95
O=C(Nc1cc(Cl)ccc1Cl)c1noc2c1CCCC2	NS1 inh inconclusive
CC(C)(C)c1ccc(C(=O)NC(=S)Nc2nc3c(s2)CCCC3)cc1	Cycloheximide cs 69, Shiga toxin inh 113
Cc1nn(-c2ccc(N3CCCCC3)nn2)c(C)c1CCC(=O)Nc1ccccc1F	Cycloheximide cs 22, Shiga toxin inh 63 (no result: FBPA Giardia inh)
CCCCCCC(=O)N(O)C1CC(=O)N(c2ccc(Br)cc2)C1=O (stereo unspecified)	LmPK inh inconclusive
Cc1cccn2cc(-c3ccc(F)cc3)nc12	LmPK inh 15.8µM, Cycloheximide cs 39.3, Shiga toxin inh 71.1
C(=Nc1ccc2c(c1)Cc1ccccc1-2)c1ccccn1	none (no result: FBPA Giardia inh, LmPK inh, Cycloheximide cs, Shiga toxin inh)
CCOc1ccccc1NC(=O)c1cnccn1	none
Cc1ccn2cc(-c3cccc(NC(=O)c4cccs4)c3)nc2c1	Cycloheximide cs 22.2 (no result: NS1 inh)
COc1ccc(Cc2noc(-c3ccc([N+](=O)[O-])cc3)n2)cc1OC	none
O=C(Cn1cnc2ccccc2c1=O)c1ccc2c(c1)OCCO2	Cycloheximide cs 49.6, Shiga toxin inh 70.0
Cc1cccc(OCCOCCSc2ncccn2)c1	Cycloheximide cs 10
COC(=O)c1cccc(C23CC4(C2)[C@H](CN(CC2CCCCC2)[C@@H]4c2ccccc2)C3c2ccc(Cl)nc2)c1 (stereo partly specified)	none (no result: LmPK inh, Cycloheximide cs, NS1 inh, Shiga toxin inh)
O=C(Nc1ccc2c(c1)OCO2)N1CCN(C/C=C/c2ccccc2)CC1	none
O=C(Cn1c(C(=O)OCCO)cc2ccccc21)c1ccccc1	none (no result: Shiga toxin inh)
CCCC12CN3CCN(CC(C3)/C1=N\NC(=O)c1ccccc1N)C2	Cycloheximide cs 25, Shiga toxin inh 38
CCN1C(=O)[C@H]2[C@H]3[C@H](O)[C@H](O)C/C(=N/O[C@@H]4O[C@@H](COC(C)=O)[C@@H](OC(C)=O)[C@@H](OC(C)=O)[C@H]4OC(C)=O)[C@@H]3CC[C@@H]2C1=O	none (no result: LmPK inh, Cycloheximide cs, NS1 inh, Shiga toxin inh)
O=C(NCc1cccnc1)Nc1cccc([N+](=O)[O-])c1	none (no result: FBPA Giardia inh)
O=C(CCN1C(=O)/C(=C/c2cccs2)SC1=S)Nc1ccccn1	none (no result: NS1 inh)
Cc1c(CCC(=O)O)c(=O)oc2cc3occ(-c4ccc(Br)cc4)c3cc12	none
COc1ccc(OCc2nc(N)nc(Nc3ccc(C)cc3)n2)cc1	Cycloheximide cs 15.1
COc1cc(-c2cccc([C@H]3[C@@H]4C=CC[C@@H](C)[C@@H]4C(=O)N3Cc3ccccc3)c2)cc(OC)c1OC	none (no result: LmPK inh, NS1 inh)
COc1cc(/C=N/Nc2nc(Nc3ccccc3)nc(-n3nc(C)cc3C)n2)cc(OC)c1OC	Cycloheximide cs 18, Shiga toxin inh 45
CCn1c(-c2ccc(F)cc2)cnc1SCC(=O)N1CCc2ccccc21	Cycloheximide cs 34, Shiga toxin inh 97
CCNc1ccc2noc3c2c1C(=O)c1ccccc1-3	none
Cn1c(SCn2nnc3ccccc3c2=O)nc2ccccc2c1=O	none (no result: NS1 inh)
Cc1cccc(N/C=C/C(=O)c2ccc(Cl)cc2)c1	Cycloheximide cs 34.5, Shiga toxin inh 87.6
CCc1ccc(C(=O)/C=C/c2ccc([N+](=O)[O-])o2)cc1	Cycloheximide cs 13
